A selection: hits, their analogues and other compounds. The true share with any hit is near 0.47%.
AID inh: Primary qHTS assay for inhibitors of Activation Induced Cytidine Deaminase (AID): AID signal | Single-stranded DNA cytosine deaminase (Homo sapiens), Q9GZX7 | AID deamination FRET fluorescence, UDG-coupled, 4 h | Potency, µM (titrated, usually from 115 µM), usual class: inhibitors | 0.32% of 91,000 active; note: nearly all actives have a fitted effect of over 25% in size
Target sequence (Q9GZX7 whole entry, looked up): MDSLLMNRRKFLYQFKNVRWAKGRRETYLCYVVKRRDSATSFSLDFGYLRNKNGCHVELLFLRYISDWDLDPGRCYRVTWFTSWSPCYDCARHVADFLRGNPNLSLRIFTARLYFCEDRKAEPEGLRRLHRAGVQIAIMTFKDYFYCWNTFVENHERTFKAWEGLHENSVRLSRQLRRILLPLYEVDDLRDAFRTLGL
UDG counter: Primary qHTS assay for inhibitors of Activation Induced Cytidine Deaminase (AID): UDG Counterscreen signal. FRET deamination/UDG coupled assay, UDG read, 4 h. 0.14% of 91,000 active. Uracil-DNA glycosylase. Potency, µM (titrated, usually from 115 µM), for the others: top-dose activity change, negative = inhibition, actives largely listed as inhibitors. AID 1347430, 2020; note: nearly all actives have a fitted effect of over 65% in size
* = called active by the depositor; [ ] = another dose, or the depositor's remark. Calls come from the whole dose curve; as a rule, active = well fitted curve in the direction sought with a large enough effect; inconclusive = small, poorly fitted or top-dose-only effect, or another doubt; inactive = no such curve, though single readings can be large; an effect the other way counts as inactive or inconclusive. % is set by controls: 0 for no effect and ±100 for the full control effect; potency is the fitted concentration of half-maximal effect.

What do the screens show for `CC(C)c1ccc(NC(=O)CCS(=O)(=O)c2ccc(Br)s2)cc1`?
AID inh: inactive; UDG counter: inconclusive

How did Cn1c(=O)c2c(-c3ccc(Br)cc3)n(CCc3ccccc3)cc2n(C)c1=O do in these assays?
AID inh: 40µM*; UDG counter: 0%

How did CCCCc1ccc(NC(=O)CC2CCCCC2)cc1 do in these assays?
AID inh: inactive; UDG counter: 12%

Results for Cc1nc2nc(SCC(=O)NCCc3ccc(Cl)cc3)nn2c(C)c1Cc1ccccc1Cl ?
AID inh: 35µM*; UDG counter: -30%

How did CCCN(CCC)CCNC(=O)c1cc2c(-c3ccc(Cl)cc3)nn(C)c2s1 do in these assays?
AID inh: inconclusive; UDG counter: -23%[57.5 µM]

Results for COc1cc(/C=C(\C#N)C(=O)Nc2nnc(C(F)(F)F)s2)ccc1OCc1ccc(C(F)(F)F)cc1C(F)(F)F ?
AID inh: 50µM*; UDG counter: -7%

Results for COc1ccc(Oc2c(C)oc3cc(OCC(=O)c4ccc(OC)cc4)ccc3c2=O)cc1 ?
AID inh: inactive; UDG counter: 1%

How did CC(C)Oc1ccc(CNC(=O)C2CCCCN2S(=O)(=O)c2ccc(F)cc2)cc1 (stereo not given) do in these assays?
AID inh: inconclusive; UDG counter: 89µM*

How did Cc1ccc(CCNC(=O)c2sc3ncccc3c2-n2cccc2)cc1 do in these assays?
AID inh: inactive; UDG counter: -7%

What do the screens show for `COc1ccccc1-c1cc2nc(C)c(CCC(=O)Nc3cc(C)ccc3C)c(C)n2n1`?
AID inh: inactive; UDG counter: -5%

Results for Cc1ccc(NC(=O)CSc2nc3cc4c(cc3c(=O)n2Cc2ccco2)OCO4)c(C)c1 ?
AID inh: inactive; UDG counter: 3%

Results for COc1cc(NC(=O)CSc2nc(-c3ccc(C)cc3)nc3c2Cc2ccccc2O3)cc(OC)c1 ?
AID inh: inactive; UDG counter: -17%

Results for Cc1ccc(C)c(CN2C(=O)C(O)(c3c[nH]c4ccccc34)c3ccccc32)c1 (stereo not given) ?
AID inh: inactive; UDG counter: -8%

How did CCCCOc1c(Cl)cc(C(=O)N(Cc2ccc(C)o2)C2CCS(=O)(=O)C2)cc1Cl (stereo not given) do in these assays?
AID inh: inconclusive; UDG counter: 89µM*

How did Cc1ccccc1/C=N/Nc1ccc(S(=O)(=O)Nc2ccc(Cl)cc2)cc1[N+](=O)[O-] do in these assays?
AID inh: inactive; UDG counter: -9%

What do the screens show for `CCCOc1ccccc1Cn1c(=O)sc2ccccc21`?
AID inh: inconclusive; UDG counter: -10%

What do the screens show for `COc1cccc(-n2c(SCC(=O)Nc3cccc(C)c3)nc3c([nH]c4ccccc43)c2=O)c1`?
AID inh: 13µM*; UDG counter: -19%

How did CCOC(=O)c1c(NC=C(C#N)C#N)sc(C)c1CC do in these assays?
AID inh: inactive; UDG counter: 1%

Results for COc1cc(OC)c(N(C)C(=O)c2cc3c(s2)-c2ccccc2OC3)cc1Cl ?
AID inh: inactive; UDG counter: -6%

Results for CCc1ccc(Nc2nnc(-n3nc(C)cc3C)c3ccccc23)cc1 ?
AID inh: inactive; UDG counter: 30%

Results for CN(C(=O)C1CCN(c2ncnc3c2nc2n3CCCCC2)CC1)c1ccccc1F ?
AID inh: inactive; UDG counter: 2%

Results for Cc1oc(-c2ccc(Cl)cc2)nc1CS(=O)CC(=O)N1CCN(c2cccc(C(F)(F)F)c2)CC1 (stereo not given) ?
AID inh: inconclusive; UDG counter: -11%[57.5 µM]

How did COc1ccccc1NC(=O)CSC1=Nc2ccccc2C2=NC(CC(=O)NCCc3ccccc3)C(=O)N12 (stereo not given) do in these assays?
AID inh: inactive; UDG counter: -9%

How did O=C(CN1CCN(c2ccc(O)cc2)CC1)N(Cc1cccs1)C1CCS(=O)(=O)C1 (stereo not given) do in these assays?
AID inh: inactive; UDG counter: 2%

What do the screens show for `Cc1ccc(OCCCSc2nc(-c3ccc(C(C)(C)C)cc3)nc3cc(=O)[nH]n23)cc1C`?
AID inh: 45µM*; UDG counter: inconclusive

What do the screens show for `Cc1ccc2nc(N3CCN(c4ccc(F)cc4)CC3)c3nnnn3c2c1`?
AID inh: inactive; UDG counter: -1%[57.5 µM]

Results for Cc1cc(NC(=O)CCN2CCN(Cc3cccc4ccccc34)CC2)ccc1Br ?
AID inh: inconclusive; UDG counter: 89µM*

How did O=C(COC(=O)c1ccc2ncsc2c1)c1ccc2c(c1)OCCCO2 do in these assays?
AID inh: inactive; UDG counter: -10%

What do the screens show for `Oc1ccc(N=Cc2ccccc2OCc2ccccc2)cc1`?
AID inh: 14µM*; UDG counter: inconclusive

Results for CC(=O)N1CCc2c(sc3c2c(=O)n(Cc2ccccc2)c(=O)n3Cc2cccc(Cl)c2)C1 ?
AID inh: 32µM*; UDG counter: inconclusive

What do the screens show for `Cc1sc2ncn(CC(=O)N3CCN(c4ccccc4F)CC3)c(=O)c2c1S(=O)(=O)N1CCC(C)CC1`?
AID inh: inconclusive; UDG counter: 0%

Results for CCCN(CCC)CC(O)Cn1cc(/C=C/C(=O)c2ccc(Br)cc2)c2ccccc21 (stereo not given) ?
AID inh: inactive; UDG counter: -4%

How did COc1ccc(N(C(=O)c2cccc(C)c2)S(=O)(=O)c2ccc(Cl)cc2)cc1 do in these assays?
AID inh: inactive; UDG counter: inconclusive

How did Cc1ccc(C)c(N2CCN(C(=O)C3CCN(Cc4nc(-c5cccc(Cl)c5)oc4C)CC3)CC2)c1 do in these assays?
AID inh: inactive; UDG counter: 89µM*

How did COc1ccc(C2CC(=O)Nc3nc(N)sc32)cc1OC1CCCC1 (stereo not given) do in these assays?
AID inh: inconclusive; UDG counter: -16%

How did Cc1c(Cl)cccc1NC(=O)Cn1nc(C)c2ccccc2c1=O do in these assays?
AID inh: inactive; UDG counter: 4%

How did Cc1cc2c(C(C)C)c(O)c(O)c(C=O)c2c(O)c1-c1c(C)cc2c(C(C)C)c(O)c(O)c(C=O)c2c1O do in these assays?
AID inh: 79µM*; UDG counter: -4%

What do the screens show for `Cc1cccc(NC(=O)Cn2c(=O)oc3cc(S(=O)(=O)N4CCCCCC4)ccc32)c1`?
AID inh: inactive; UDG counter: -12%

Results for Cc1cccc(NC(=O)Cn2c(=O)n(Cc3ccc(C(=O)NCc4ccc5c(c4)OCO5)cc3)c(=O)c3ccccc32)c1 ?
AID inh: inactive; UDG counter: -3%

What do the screens show for `CC1CCCCN1C(=O)CSc1nc2ccccc2nc1Cc1ccccc1` (stereo not given)?
AID inh: 50µM*; UDG counter: -19%

Results for COc1cccc(N2CC(NC(=O)c3ccco3)CC2=O)c1 (stereo not given) ?
AID inh: inactive; UDG counter: -26%

How did O=C(Cn1nc(Cc2cccnc2)c2ccccc2c1=O)N1CCN(c2ccc(F)cc2)CC1 do in these assays?
AID inh: inactive; UDG counter: -4%[57.5 µM]

What do the screens show for `CCCc1nnc(NC(=O)C(CC)Sc2nnc3c4ccccc4n(C)c3n2)s1` (stereo not given)?
AID inh: inactive; UDG counter: 1%[57.5 µM]

What do the screens show for `O=C(CC1N=C2c3ccccc3N=C(SCc3ccccc3Cl)N2C1=O)NC1CCCCC1` (stereo not given)?
AID inh: inactive; UDG counter: 89µM*

What do the screens show for `Cn1nc(CC(=O)Nc2ccc(S(=O)(=O)N3CCCCCC3)cc2)c2ccccc2c1=O`?
AID inh: inactive; UDG counter: -4%

Results for CCc1cccc(NC(=O)c2c(C)oc3ncnc(N4CCCCC4)c23)c1 ?
AID inh: inactive; UDG counter: 89µM*

Source: PubChem BioAssay
